Screening data deposited in PubChem BioAssay by Broad Institute.
Rows were chosen to be rich in hits. Some 1.8% of all compounds tested hit in one or more screens of this group.
EWS-Fli block: inhibitors of EWS/Fli oncoprotein transcriptional activity | 0.67% of 350,000 active | A673 NR0B1-luciferase reporter, viability-normalised | inhibition, % at 12.6 µM;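 active = mean inhibition of at least 50% after viability correction, with every replicate also passing that limit; inconclusive = mean reaches 50% but only one of two replicates passes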;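 note: firefly luciferase signal divided by Alamar Blue viability fluorescence both relative to DMSO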
LGR2 antag: blocks bursicon-induced cAMP signaling via Drosophila LGR2; HEK293 LGR2, CRE-luciferase, bursicon-stimulated, 4 h; inhibition, % at 9.99 µM; 0.35% of 380,000 active; AID 720647;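 active = drop in luminescence signal, shown as inhibition above about 50% in the replicate tests, limit read from the data, passing the limit was not always enough; inconclusive = probably only some replicates passing the limit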;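 note: agonist challenge used bursicon conditioned medium at about half maximal strength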
PAX8 inh HTS: inhibitors of PAX8 transcriptional activity in RMG-I cells; RMG-I TPO-luciferase reporter, SteadyGlo, 24 h; inhibition, % at 12.6 µM; 1.2% of 360,000 active; AID 652154;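 active = mean replicate inhibition at least 60% with every replicate also reaching 60%; inconclusive = only one of the two criteria is met; inactive = mean below 60% and not all replicates reaching 60%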;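 note: luciferase light reporting Pax8 driven TPO promoter activity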
CFTR F508del cor: correctors of CFTR F508del function in bronchial epithelial cells; 0.36% of 350,000 active; AID 720511; activity (quench increase), % at 7.58 µM; CFBE cells, YFP halide quenching; stimulated with forskolin plus potentiator P3; % fluorescence drop versus neutral controls;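 active = mean added fluorescence quench of at least 8% versus neutral control, with both replicates also reaching 8%; inconclusive = only one of the mean or replicate conditions met; inactive = mean below 8% and not both replicates reaching 8%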;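 note: cells transiently co-express mutant CFTR-F508del with the halide-sensitive YFP; corrector assay measuring rescue of mutant channel to the surface after 24 h compound exposure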
A number is an active result; n = inactive; u = inconclusive; x = not tested or not shown.

SMILES | EWS-Fli block | LGR2 antag | PAX8 inh HTS | CFTR F508del cor
CC(Oc1cccc(Cl)c1)C(=O)Nc1nc(-c2ccccn2)cs1 (configuration not stated) | n | n | 71 | n
Cc1noc(C)c1S(=O)(=O)Nc1ccc2c(c1)C(=O)N([C@@H](C)CO)C[C@@H](C)[C@H](CN(C)Cc1ccc(Cl)c(Cl)c1)OCCCC[C@@H](C)O2 | n | n | 68.8 | n
COc1ccc(S(=O)(=O)Nc2ccc3c(c2)C(=O)N([C@@H](C)CO)C[C@H](C)[C@@H](CN(C)S(=O)(=O)c2ccc(Cl)cc2)OCCCC[C@@H](C)O3)cc1 | n | n | 67.5 | n
COc1cccc(NC(=O)c2cc(-c3cccnc3)nc3c(Cl)cccc23)c1 | x | n | x | x
Cc1ccc2c(c1)c1c3n2CCN(C(=O)CCl)C3CCC1 (configuration not stated) | n | n | n | n
CC(=O)C1=C(c2ccc(Br)cc2)C(=O)c2ccccc2C1=O | x | 99 | 99 | x
OCC1CCCN(C(=S)Nc2ccc(OC(F)F)cc2)C1 (configuration not stated) | n | x | 136 | n
Cc1n[nH]c(=O)c2c(NC(=O)CSc3nc4ccccc4c(=O)n3CCCO)oc(C)c12 | n | n | n | n
O=C1C=C(NC2=CC3OC(c4ccccc4)OCC3OC2=O)CCC1 (configuration not stated) | n | 59 | n | x
O=C1NN(c2ccc(Br)cc2)C(=O)/C1=C\c1ccc(O)cc1O | n | n | n | n
O=C(C[C@@H]1CC[C@@H]2[C@H](COC[C@H](O)CN2Cc2cccc(F)c2)O1)NCC1CCCCC1 | n | n | n | n
O=C(N/N=C/c1ccsc1)c1cc(-c2ccncc2)nc2ccccc12 | x | n | n | x
Cc1ccc(NC(=O)Cc2cc(C(=O)O)c3ccccc3n2)c(C)c1 | n | n | 70 | n
Cc1ccc(S(=O)(=O)Nc2ccc3c(c2)C(=O)N([C@H](C)CO)C[C@@H](C)[C@H](CN(C)S(=O)(=O)c2ccc(Cl)cc2)OCCCC[C@H](C)O3)cc1 | n | n | 88 | n
NS(=O)(=O)c1ccc(CNc2ccc3ccccc3n2)cc1 | n | n | n | 8.7
Cc1ccccc1Cn1ccc(=NCc2ccccc2)cc1 | n | n | 84.6 | n
CCNC(=S)NNC(=O)c1cc(-c2ccc(OCC)cc2)nc2ccccc12 | 71 | 89 | x | n
O=C(Cc1ccccn1)NCC[C@H]1CC[C@@H](NC(=O)Nc2ccc(F)cc2)[C@@H](CO)O1 | n | n | n | n
Cc1ccccc1OCC(=O)NC1=NCCS1 | x | n | x | x
Cc1noc(NC(=O)c2ccccc2Cl)c1C#N | x | n | x | x
CCCNC(=O)C1(C)CCCN(C(=O)Cc2ccc3ccccc3c2)C1 (configuration not stated) | n | n | n | n
CN1c2ccc(-c3cccc(F)c3)cc2[C@@H]2[C@@H](CCN2C(=O)Cc2ccccc2)[C@@H]1CO | n | n | 75 | n
O=C(O)c1cccc(NC(=S)N/N=C/c2ccccn2)c1 | n | 72 | n | n
C[C@@H]1CN([C@H](C)CO)C(=O)c2c(c3ccccc3n2C)-c2ccccc2CO[C@@H]1CN(C)S(=O)(=O)c1cccc(F)c1 | n | n | n | n
CCOc1ccc(NC(=O)CN(C)C(=O)Cc2ccsc2)cc1OCC | n | n | n | n
SMILES | EWS-Fli block | LGR2 antag | PAX8 inh HTS | CFTR F508del cor
CN(c1ccc(OCCOc2ccccc2Cl)cc1)S(=O)(=O)c1ccccc1 | n | n | n | 8.1
C[C@H](CO)N1C[C@H](C)[C@@H](CN(C)Cc2ccc(-c3ccccc3)cc2)Oc2ccc(NC(=O)Cc3ccccc3)cc2CC1=O | n | n | 94 | n
COc1ccc(S(=O)(=O)Nc2ccc3c(c2)C(=O)N([C@@H](C)CO)C[C@H](C)[C@@H](CN(C)C(=O)Nc2cccc4ccccc24)OCCCC[C@@H](C)O3)cc1 | n | n | n | n
COc1ccc(N2CCc3c(C)nc4c(OC)cccc4c32)cc1 | u | n | n | u
CCOC(=O)N=Nc1c(O)n(CC(=O)OC)c2ccccc12 | x | n | n | x
Cc1ccc(-n2c(-c3ccc(Cl)cc3)c[n+]3c2CCC3)cc1 | n | n | n | n
Cc1noc(C)c1COc1ccc(C(=O)NNC(=O)c2ccccc2)cc1 | n | n | n | 9.6
CO[C@@H]1CN(C)C(=O)c2cc(NC(=O)Nc3c(C)noc3C)ccc2OC[C@@H](C)N(C)C[C@@H]1C | n | n | n | 9.6
CC(=O)c1cccc(NC(=O)CSc2nnc(C(C)N(C)C)n2-c2ccc(F)cc2)c1 (configuration not stated) | n | n | n | n
COc1ccc(S(=O)(=O)N(C)C[C@@H]2OCCCC[C@H](C)Oc3ccc(NS(=O)(=O)c4ccccc4)cc3C(=O)N([C@@H](C)CO)C[C@H]2C)cc1 | n | n | n | n
